Bioassay records (PubChem)
This is a sample that favours compounds with a hit; in the whole collection about 6.1% have one here.
D1 antagonist – antagonists of human D1 dopamine receptor; P21728; HEK293 TREx D1 cells, calcium flux, dopamine EC80; stronger effect = lower value; activity change, negative = inhibition, % at 10 µM; 360,000 tested, 3.2% active; AID 504652; in the data active = activity change below about -30%; note: % is set by controls: 0 for no effect and ±100 for the full control effect
Target sequence (P21728 whole entry, looked up): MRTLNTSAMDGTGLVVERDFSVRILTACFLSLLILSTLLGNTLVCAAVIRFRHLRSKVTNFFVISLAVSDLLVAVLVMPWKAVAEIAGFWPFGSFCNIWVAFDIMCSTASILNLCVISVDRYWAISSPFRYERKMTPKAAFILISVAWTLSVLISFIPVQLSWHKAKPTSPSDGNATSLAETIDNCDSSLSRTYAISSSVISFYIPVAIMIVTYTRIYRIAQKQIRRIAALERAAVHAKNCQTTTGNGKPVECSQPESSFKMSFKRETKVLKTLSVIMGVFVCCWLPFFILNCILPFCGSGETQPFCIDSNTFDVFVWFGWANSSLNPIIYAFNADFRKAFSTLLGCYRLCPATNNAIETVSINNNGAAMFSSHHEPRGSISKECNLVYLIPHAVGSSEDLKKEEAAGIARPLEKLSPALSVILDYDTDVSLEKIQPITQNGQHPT
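Tetracycline-induced HEK293 Trex D1 cells, force-coupled to calcium, dye-loaded; compounds added and read 180 s, then EC80 dopamine added and calcium flux tracked kinetically another 180 s.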
DRD3 agonist – agonists of human D3 dopamine receptor; max activation, %; 410,000 tested, 0.58% active; AID 652048; P35462; D3R DiscoveRx beta-arrestin cells, luminescence, 90 min; in the data active = max activation above about 30%; note: 0% is about no effect
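Agonist-mode cell screen: cells plated at 1500/well and incubated overnight at 37 °C, then exposed to library compounds for 90 min at 37 °C. Detection reagent was added for 30–60 min at room temperature, and luminescence was read.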
D1 ag – human D1 receptor agonism; HEK293 T-REx D1 cells, calcium flux, agonist mode; P21728; 360,000 tested, 1% active; activation, % at 2 µM; AID 504660; in the data active = activation above about 30%; note: 0% is about no effect
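Tetracycline-induced HEK293 TREx D1 cells, force-coupled to calcium signalling, were dye-loaded with a no-wash calcium kit. Compound was pin-added after a 10 s baseline. Fluorescence was read kinetically at 1 cycle/s for 180 s, with calcium rises flagged as agonism.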
D1 potentiator – enhances dopamine response at the human D1 receptor; HEK293 TREx D1 cells, calcium flux, dopamine EC20 potentiation; 360,000 tested, 0.036% active; P21728; AID 504651; potentiation, % at 10 µM; in the data active = potentiation above about 30%; note: 0% is about no effect
D3 antag – D3 dopamine receptor (human) antagonism. D3R cells, DiscoveRx beta-arrestin luminescence, antagonist mode; stronger effect = lower value. 360,000 tested, 2.5% active. max response, negative = inhibition, %. P35462; in the data active = max response below about -50%; inconclusive = no clear call, values can overlap the other calls; note: % is set by controls: 0 for no effect and ±100 for the full control effect
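Cells plated overnight at 1500 cells/well, then exposed to library compounds with dopamine controls for 90 minutes at 37 degrees C. DiscoveRx reagent added for 30–60 minutes at room temperature; luminescence read, quantitative HTS format.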
Starred values were filed as active, the others as inactive; ? = inconclusive; / = no result given; ! = a repeat was not active.

SMILES	D1 antagonist	DRD3 agonist	D1 ag	D1 potentiator	D3 antag
CCOCCCNC(=O)CN1C(=O)c2c(c3ccccc3n2C)C1c1ccc(OC)cc1 (configuration not stated)	16.5	0.4	-0.9	4.6	/
O=S(=O)(NCc1ccccc1)c1ccc(-c2cnc(C3CC3)o2)cc1	-38.4*!	-1.6	9.1	-4.6	13.0
Cc1cc(C)c(C(=O)N2CCCC(C(=O)c3cc(F)ccc3F)C2)o1 (configuration not stated)	-0.7	3.0	2.3	-1.7	10.8
COc1cc(/C=N/NC(=O)c2cccnc2)cc(Br)c1O	-3.5	-0.8	4.0	3.5	-5.1
O=C(CCCc1nc2ccccc2s1)N1CCN(c2ccccc2F)CC1	-13.4	2.8	-0.3	-2.1	4.0
CCOc1cc(Cn2c(-c3ccc(O)c(OCC)c3)nc3ccccc32)ccc1O	/	7.3	22.3	2.8	/
Clc1ccccc1-c1ccc(CN2CCN(c3ccccc3)CC2)o1	1.8	2.5	0.8	1.6	-66.5*
CCn1c(SCc2c(F)cccc2Cl)nc(=O)c2c(C(=O)OC)cc(C3CC3)nc21	31.8	7.0	2.3	3.3	/
COc1ccccc1C1CCN(Cc2ccccc2Cl)CC1	10.9	-42.1	7.5	-5.3	-75.3*
O=C(NCCc1ccc(Cl)cc1)c1ccc2c(c1)OCO2	-28.7	2.3	4.4	-8.1	-3.7
CCN(CC)CCCNC(=O)c1cc(Nc2ccc(OC)cc2OC)nc2ccccc12	-11.9	-1.7	1.3	-8.9	-18.9
NC(=O)N1CCN(CCCN2c3ccccc3Sc3cc(Cl)ccc32)CC1	/	-7.1	/	/	-69.0*
CCOC(=O)c1cccc(NC(=O)c2cc3c(=O)n(Cc4cccnc4)ccc3nc2C)c1	9.4	1.1	2.7	-7.5	/
Cc1c(C(=O)Nc2cccc(C(F)(F)F)c2)oc2ccc(S(=O)(=O)N3CCOCC3)cc12	-12.3	63.6*	2.2	-4.3	6.3
CCOc1ccc(CNC(=O)C2CCN(S(=O)(=O)c3cn(C)cn3)CC2)cc1	-0.5	-8.6	-1.0	1.1	/
Cc1cnccc1NC(=O)c1cccs1	-40.7*	5.8	1.7	-2.2	0.0
Clc1ccc2nc(-c3ccco3)c(Cc3ccsc3)n2c1	/	-10.7	/	/	-53.3*
CC(C)c1cnc2c(c1SCC(=O)Nc1ccc(C(N)=O)cc1)c(=O)n(C)c(=O)n2C	3.7	1.8	-1.5	0.8	/
O=C(Nc1ccc(OCc2cc(=O)n3ccccc3n2)cc1)c1ccccc1Cl	-19.5	-9.5	1.1	-1.1	/
O=C(NCC(c1ccco1)N1CCCC1)c1sc2ccccc2c1Cl (configuration not stated)	-3.1	-19.9	2.1	-6.5	-15.0
COc1ccccc1OCCCCN1CCC(C)CC1	-12.1	-46.4	1.1	-4.0	?
CCOc1ccc(NC(=O)CN2C(=O)C(c3ccccc3)=NC23CCC(C)CC3)cc1 (configuration not stated)	4.6	-8.5	2.2	-0.8	/
CC(CNCC1CCCO1)COc1ccccc1 (configuration not stated)	-1.8	-18.5	1.6	0.2	-79.4*
CCOC(=O)CNC(=O)N1CCN(S(=O)(=O)c2ccc3c(ccn3C)c2)CC1	-7.6	-7.8	-1.7	-3.1	/
Cc1cc(C)n(/N=C/c2ccccc2O)c(=O)c1	-2.0	6.8	5.1	3.0	3.1
SMILES	D1 antagonist	DRD3 agonist	D1 ag	D1 potentiator	D3 antag
COCCCNC(=O)Cn1c(=O)n(-c2cccc(C)c2)c(=O)c2c3c(sc21)CN(C(C)=O)CC3	6.9	-3.1	0.2	3.0	/
CCOC(=O)C(=C1Nc2ccccc2N1)n1c(-c2cccnc2)nc2ccccc21	/	-12.1	/	/	-64.8*
CCc1cccc(C)c1NC(=O)CN(C)S(=O)(=O)c1cccc2nsnc12	10.8	-1.1	-1.8	0.5	/
CC1CCN(C(=O)CSc2nc3ccccc3[nH]2)CC1	10.4	-38.2	-4.0	-8.4	-53.4*
CCc1nc(Oc2cccc(F)c2)c2oc3ccccc3c2n1	26.3	3.9	5.2	-2.5	/
Cc1ccc(C(=O)c2oc3ccccc3c2NC(=O)Cc2coc3cc(C)ccc23)cc1	10.1	0.2	-1.1	0.1	/
Cc1sc2c(c1C)c(=O)n(-c1ccccc1)c(=O)n2CC(=O)c1ccc(Cl)cc1	-11.8	-5.6	5.6	0.2	/
Cc1cc(C(C)(C)C)ccc1OCCn1ccnc1	-6.1	2.2	9.1	-5.6	-63.6*
CC(C)(C)c1ccc(C(=O)CSc2nc3ccccc3c(=O)[nH]2)cc1	/	34.1*	1.2	-1.7	47.3
CN1CCN(NC(=O)c2ccc(Cl)c(S(=O)(=O)Nc3ccc(Cl)cc3)c2)CC1	-38.4*	-1.8	1.6	-17.1	-25.4
CCC(C)(C)NC(=O)C(c1ccc(C)cc1)N(CC1CCCO1)C(=O)CCC(=O)Nc1ccccn1 (configuration not stated)	4.1	-2.6	-1.2	-1.9	-3.4
Nc1nonc1C(=O)NCCNCc1ccccc1OCc1ccccc1F	-28.3	-5.1	22.8	-9.1	-1.0
COc1ccc2c(c1)c1nnc(SCC(=O)N3CCCCC3C)nc1n2C (configuration not stated)	3.2	-1.6	0.9	-7.2	12.8
O=C(CCN1CCN(c2ccccc2)CC1)Nc1ccccc1F	-7.9	33.8*	-0.8	-8.6	?
Cc1ccc(-c2nnc(SCC(=O)N3CCCc4ccccc43)o2)cc1	-24.1	7.7	1.6	-3.2	/
COc1cccc(N2CCN(Cc3ccsc3)CC2)c1	15.5	-9.7	-0.1	-7.4	-70.7*
CCOc1ccc(CN2CCN(Cc3cc4c(cc3Cl)OCO4)CC2CCO)cc1 (configuration not stated)	-4.9	-40.3	12.9	-4.3	-64.2*
O=C(COc1ccccc1)NCCc1csc(-c2ccc(Cl)cc2)n1	-49.3*	3.5	13.7	-2.5	/
CCOc1ccc(S(=O)(=O)NCC(c2ccc(N(C)C)cc2)N2CCCC2)cc1 (configuration not stated)	-2.7	-17.8	-0.2	-0.1	/
Cc1ccc(-c2nnc(NC(=O)c3ccco3)s2)cc1	19.9	-4.5	7.3	-4.2	3.2
CCc1ccc(NC(=O)CC2C(=O)N(c3cccc(C)c3)C(=O)N2Cc2cccc(OC)c2)cc1 (configuration not stated)	-1.1	2.2	2.8	-0.8	/
Cc1ccccc1NC1=C/C(=N\S(=O)(=O)c2ccc(C(=O)O)cc2)c2ccccc2C1=O	16.3	-19.8	1.0	/	-97.1*
Cc1ccc(Cl)cc1N1CCN(C(=O)CCS(=O)(=O)c2ccc3c(c2)oc(=O)n3C)CC1	-8.2	1.7	5.9	-3.1	/
Cc1cc(NS(=O)(=O)c2ccc(Nc3nc(-c4ccc(C)c(C)c4)cs3)cc2)no1	-11.5	3.7	68.0*	-10.6	-19.7
Oc1ccccc1C1=Nc2ncnn2C(c2ccc(F)cc2)C1 (configuration not stated)	-41.9*	3.5	-0.2	-4.9	0.0
CC(=O)CCC(=O)NC1CCCc2c1cnn2-c1ccc(C(C)(C)C)cc1 (configuration not stated)	-37.4*	28.6	12.0	-3.2	27.5
O=c1c2sc3ccccc3c2n(Cc2ccccc2)c(=O)n1CCc1ccccc1	-52.2*	0.5	-0.3	-1.4	/
